The list is not random: actives were taken first. Their share in the collection is about 3.2%.
Tau fibril ThT – qHTS for Inhibitors of Tau Fibril Formation, Thioflavin T Binding | Microtubule-associated protein tau (Homo sapiens), P10636 | recombinant tau K18 P301L, heparin-induced fibrillization, ThT fluorescence | AID 1460, 2008 | 2.1% of 270,000 active | Potency, µM (titrated, usually from 57.4 µM), for the others: at the top dose activity, negative = inhibition, usual class: inhibitors; note: potency is the fitted concentration of half-maximal effect; % is set by controls: 0 for no effect and ±100 for the full control effect; nearly all actives have a fitted effect of over 55% in size
Target sequence (P10636 561-689 P618L limits assumed): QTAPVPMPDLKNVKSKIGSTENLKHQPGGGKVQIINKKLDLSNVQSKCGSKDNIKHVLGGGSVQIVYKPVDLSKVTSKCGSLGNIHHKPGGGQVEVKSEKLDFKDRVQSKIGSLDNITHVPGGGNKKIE
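ThT emission at 510 nm, taken 1 hr after adding 30 uM dye, quantifies aggregates formed when 20 uM heparin acts on human tau K18 P301L for 6 hr at 37 C.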
RGS12 GoLoco inh-1 – qHTS Assay for Inhibitors of RGS12 GoLoco Motif Activity (Red Fluorophore); Guanine nucleotide-binding protein G(i) subunit alpha-1 (Homo sapiens), P63096; Gai1:RGS12 GoLoco peptide FP, rhodamine, 10 min; Potency, µM (titrated, usually from 61.6 µM), for inactives: top-dose activity, negative = inhibition, usual class: inhibitors; 0.44% of 230,000 active; AID 880, 2007; active = well fitted inhibition curve with a large enough effect, not every such curve was filed as active; inactive = no such curve, though single readings can be large or run the other way; note: potency is the fitted concentration of half-maximal effect; % is set by controls: 0 for no effect and ±100 for the full control effect; nearly all actives have a fitted effect of over 30% in size
Target sequence (P63096 whole entry, looked up): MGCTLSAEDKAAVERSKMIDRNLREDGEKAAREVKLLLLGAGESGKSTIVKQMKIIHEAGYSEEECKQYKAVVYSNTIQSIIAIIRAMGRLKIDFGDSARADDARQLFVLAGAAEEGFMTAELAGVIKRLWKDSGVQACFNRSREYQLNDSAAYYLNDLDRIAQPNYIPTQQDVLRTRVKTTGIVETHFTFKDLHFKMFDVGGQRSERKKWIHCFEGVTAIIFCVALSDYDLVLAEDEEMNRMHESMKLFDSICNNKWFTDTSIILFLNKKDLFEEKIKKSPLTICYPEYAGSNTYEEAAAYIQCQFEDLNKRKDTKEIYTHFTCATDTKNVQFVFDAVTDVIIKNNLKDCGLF
TRb-SRC2 inh – qHTS for Inhibitors of the Interaction of Thyroid Hormone Receptor and Steroid Receptor Coregulator 2 | Thyroid hormone receptor beta (Homo sapiens), P10828 | TRbeta-SRC2 peptide binding, fluorescence polarization; receptor liganded with 1 µM T3 | Potency, µM (doses to about 106 µM), for the others: at the top dose activity change, negative = inhibition, actives largely listed as inhibitors | 0.065% of 280,000 active | AID 1469, 2008;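 note: potency is the fitted concentration of half-maximal effect; plate controls were bound peptide for no effect and peptide without receptor for full effect; nearly all actives have a fitted effect of over 50% in size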
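Decrease in fluorescence polarization of 20 nM Texas Red SRC2 coactivator peptide flagged inhibition of its binding to 0.6 uM TRb LBD; 1 uM T3 included, incubation 5 hr, ex 555/em 632 nm.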
Tau fibril FP – qHTS for Inhibitors of Tau Fibril Formation, Fluorescence Polarization. Microtubule-associated protein tau (Homo sapiens), P10636. K18 P301L tau heparin fibrillization, Alexa594 FP, 6 h. Potency, µM (top dose mostly 57.7 µM), without a hit: at the top dose activity, negative = inhibition, hits mostly inhibitors. 0.39% of 280,000 active. AID 1468, 2008; note: potency is the fitted concentration of half-maximal effect; % is set by controls: 0 for no effect and ±100 for the full control effect; nearly all actives have a fitted effect of over 55% in size
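Quantitative HTS format: compounds meet 15 uM recombinant K18 P301L tau and Alexa 594-tau tracer in 100 mM sodium acetate pH 7; 20 uM heparin triggers fibrillization at 37 C over 6 hr; FP gives the signal.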
Tau fluor cs – Counterscreen qHTS for Inhibitors of Tau Fibril Formation, Fluorescence Polarization. 0.93% of 280,000 active. Potency, µM (series often up to 57.7 µM), for the others: at the highest dose activity change, negative = decrease. tau K18 P301L Alexa594 fluorescence, heparin fibrillization; note: potency is the fitted concentration of half-maximal effect; % is set by controls: 0 for no effect and ±100 for the full control effect; nearly all actives have a fitted effect of over 55% in size
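Human K18 P301L tau (15 uM unlabeled plus 0.24 uM Alexa 594-labeled, final) in 100 mM sodium acetate pH 7 was mixed with compound and 20 uM heparin and incubated 6 hr at 37 C.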
TexasRed fluor – Total Fluorescence Counterscreen for Inhibitors of the Interaction of Thyroid Hormone Receptor and Steroid Receptor Coregulator 2; 0.29% of 280,000 active; TRb/SRC2 Texas Red total fluorescence interference; Potency, µM (top dose mostly 106 µM), without a hit: at the top dose fluorescence change, negative = quenching; active = well fitted curve in either direction with a large enough effect; inconclusive = small, poorly fitted or top-dose-only effect; note: potency is the fitted concentration of half-maximal effect; % is set by controls: 0 for no effect and ±100 for the full control effect
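Human TRb ligand-binding domain at 0.6 uM with 20 nM Texas Red SRC2 peptide in Tris buffer containing 1 uM T3 and 5% DMSO, incubated with compound 5 h at ambient temperature. Total fluorescence (555/632 nm) calculated as parallel + 2 × perpendicular.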
RGS12 GoLoco inh-2 – Confirmation qHTS Assay for Inhibitors of RGS12 GoLoco Motif Activity (Red Fluorophore); shares compounds with RGS12 GoLoco inh-1; Gai1/rhodamine-RGS12 GoLoco peptide fluorescence polarization; Potency, µM (top dose mostly 57.1 µM), for the others: top-dose activity, negative = inhibition, usual class: inhibitors; 50% of 110 active; AID 2390, 2010
Tau fibril TEM – Transmission Electron Microscopy Assay for Inhibitors of Tau Fibrillization | shares compounds with Tau fibril ThT | AID 1719, 2009 | recombinant tau K18 P301L fibrillization, TEM grading; active compounds read high | fibril grade (0 = clumped fibrils, 4 = only tiny pieces) (no concentration beside the values) | 70% of 45 active;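 active = compounds whose electron micrographs showed tau fibrils broken into shorter filaments or fragments, graded high on fibril breakup; inconclusive = micrographs gave an unclear fibril picture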
tau fibril sed – Sedimentation Assay for Inhibitors of Tau Fibrillization; recombinant tau K18 P301L (four-repeat tau fragment), sedimentation SDS-PAGE densitometry; shares compounds with Tau fibril ThT; AID 1720, 2009; inhibition, % at 100 µM; 50% of 110 active; in the data active = inhibition above about 40%; inconclusive = no clear call, values can overlap the other calls; inactive = below about 18%
The depositor's hits bear a star; ? = inconclusive; / = no result shown; ! = not active in a repeat; [ ] = dose if it differs, or a comment. Unless noted, calls come from the whole dose curve; as a rule, active = well fitted curve in the direction sought with a large enough effect; inconclusive = small, poorly fitted or top-dose-only effect, or another doubt; inactive = no such curve, though single readings can be large; an effect the other way counts as inactive or inconclusive.

SMILES	Tau fibril ThT	RGS12 GoLoco inh-1	TRb-SRC2 inh	Tau fibril FP	Tau fluor cs	TexasRed fluor	tau fibril sed	others
Cc1cc(C)c2c(=O)n(CC(=O)Nc3ccc(Cl)cc3)sc2n1	/	25µM*	-2%	?	-27%	-7%	/	RGS12 GoLoco inh-2=?
O=[N+]([O-])c1ccc(/C=C/c2ccncc2)cc1	?	-3%	1%	0%	-19%	-1%	/
CCOc1ccc(NC(=O)Cn2sc3nc(C)cc(C)c3c2=O)cc1	13µM*	16µM*	-3%	20µM*	-25%	-5%	/	RGS12 GoLoco inh-2=?
COc1ccc(Nc2nc3ccccc3s2)cc1	13%	7%	-7%	4%	14%	-11%	/
CCC(CC)C(=O)Nc1cccc(-c2nc3ccccc3s2)c1	-17%	/	-5%	?	?	5%	/
NC[C@H](O)c1ccc(O)c(O)c1	4µM*!	12%	-4%	6.3µM*!	?	-5%	75*	Tau fibril TEM=3*
C[N+](C)(C)CCN[N@@+]1(C)CCCc2ccccc21	/	-7%[14.2 µM]	/	/	/	/	/
CCCn1c(C)cc(C(=O)COc2ccc(C)nc2[N+](=O)[O-])c1C	-13%	/	-6%	8%	-7%	-4%	/
Cc1ccc(S(=O)(=O)N(C)c2nc3ccccc3[nH]c2=S)cc1	1.1µM*	-3%	-1%	?	-24%	-3%	?	Tau fibril TEM=0
O=S(=O)(NN1CCOCC1)c1ccc(Cl)s1	?	-1%	0%	?	-5%	-2%	/
COc1ccc(/C=C/C(=O)c2ccc(OC)cc2OC)cc1	?	1%	5%	10%	-20%	-3%	/
Cn1nnnc1SCC(=O)N1CCN(c2ccc(Cl)cc2)CC1	?	-37%	-5%	6%	-6%	0%	/	RGS12 GoLoco inh-2=14µM*
CC1=C(CC[C@H](C)CO)O[C@@H]2C[C@@H]3[C@H]4CC[C@H]5C[C@@H](O)CC[C@]5(C)[C@@H]4CC(=O)[C@@]3(C)[C@@H]12	/	0%[14.2 µM]	/	/	/	/	/
CN(C)c1ccc(-c2cc[nH]c(=O)c2N)cc1	/	/	/	/	/	/	68*	Tau fibril TEM=3*
CCOc1ccc(Nc2nc3c(S(=O)(=O)c4ccc(C(C)C)cc4)nnn3c3ccsc23)cc1	8%	/	-1%	-9%	?	-1%	/
CN(C)C(=O)c1ccc(-c2cc[nH]c(=O)c2N)cc1	/	/	/	/	/	/	48*	Tau fibril TEM=0
Cc1ccc(NC(=O)Cn2sc3nc(C)cc(C)c3c2=O)c(Cl)c1	28µM*	18µM*	6%	?	-9%	-5%	/	RGS12 GoLoco inh-2=11µM*
Nc1c(-c2ccncc2)cc[nH]c1=O	/	/	/	/	/	/	55*	Tau fibril TEM=0
Cn1[nH]c(CSc2ccc(Cl)cc2)cc1=O	?	5%	-1%	?	?	-4%	16
Nc1cc(-c2ccncc2)c[nH]c1=O	1.4µM*	-10%	?	2µM*	?	-1%[201 µM]	61*	Tau fibril TEM=3*
Cc1cccc(NS(=O)(=O)c2ccc3nc(-c4ccccc4)[nH]c3c2)c1C	17%	0%	-4%	?	-16%	2%	/
COCCn1c(=O)sc2ccccc2c1=O	-3%	-5%	7%	4%	6%	0%	/
COc1ccc(C2/C=C\CN(C(=O)CC(C)(C)C)C(C)C(=O)N2Cc2ccc(F)cc2)cc1 (stereo unspecified)	/	/	12%	/	/	0%	/
CCOC(=O)c1c(NC(C)=O)sc2c1CCCNC2=O	6%	/	5%	-1%	1%	1%	/
NC[C@@H](O)c1ccc(O)c(O)c1	?	0%	-3%	?	-15%	?	18
SMILES	Tau fibril ThT	RGS12 GoLoco inh-1	TRb-SRC2 inh	Tau fibril FP	Tau fluor cs	TexasRed fluor	tau fibril sed	others
CCCC(=O)OCCNc1cc(Sc2nc3ccccc3[nH]2)c2nonc2c1[N+](=O)[O-]	?	-11%	1%	-2%	-28%	2%	/
CCOCCCNC(=O)/C(C#N)=C/c1ccc(Cl)c([N+](=O)[O-])c1	?	-1%	-3%	5%	-26%	0%	/
O=S(=O)(c1ccc(NC(=S)N/N=C/c2ccc(N3CCOCC3)cc2)cc1)N1CCOCC1	?	7%	5%	14%	?	-1%	11
Cc1ccc(NC(=S)NC(=O)/C=C/c2ccco2)c(O)c1	?	21%	-14%	-1%	-30%	-9%	/
Cc1cc(C)c2c(=O)n(CC(=O)Nc3cccc(F)c3)sc2n1	14µM*	32µM*	2%	14µM*	-23%	-9%	/	RGS12 GoLoco inh-2=32µM*
O=C1c2cccc3c([N+](=O)[O-])ccc(c23)C(=O)N1c1ccccn1	-1%	28µM*	7%	-2%	-4%	-4%	/	RGS12 GoLoco inh-2=-5%
COC(=O)c1ccc(NC(=O)CSc2ccccn2)cc1	?	13µM*	9%	-4%	-13%	0%	/	RGS12 GoLoco inh-2=?
Cc1nn(C)c(C)c1N1C(=O)c2cccc3c(N)ccc(c23)C1=O	?	22µM*	-10%	-2%	5%	1%	/	RGS12 GoLoco inh-2=13µM*
Nc1cc(-c2ccccc2)c[nH]c1=O	/	/	/	/	/	/	65*	Tau fibril TEM=?
